Pol kappa inh = inhibitors of human DNA polymerase kappa. Q9UBT6. purified Pol kappa, fluorescent DNA synthesis assay, 10 min. Potency, µM (top dose mostly 107 µM), inactives show top-dose activity, negative = inhibition, hits mostly inhibitors. 400,000 tested, 0.53% active. AID 588579; further: potency means the concentration at half of the fitted maximal effect; on the % scale 0 is the no-effect control and ±100 the full control effect
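10 nM Pol kappa was preincubated with compounds for 15 min at room temperature. Reaction started with 50 nM (final) substrate. Fluorescence read kinetically at 0 and 10 min.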
POLI inh = blocks human DNA polymerase iota activity | Potency, µM (titrated, usually from 115 µM), without a hit: at the top dose activity, negative = inhibition, most hits filed as inhibitors | 390,000 tested, 1% active | Pol iota fluorescent replication assay, 10 min | Q9UNA4; further: potency means the concentration at half of the fitted maximal effect
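Fluorescent replication assay read twice, at 0 min and 10 min after adding 50 nM (final) substrate. Enzyme (10 nM) and compounds were first incubated 15 min at room temperature; enzyme-free buffer wells were negative controls.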
Pol beta inh = DNA polymerase beta (human) inhibition. P06746. Pol beta primer extension/strand displacement, fluorescence kinetic. Potency, µM (highest dose often 114 µM), for inactives: at the top dose activity change, negative = inhibition, most hits filed as inhibitors. 340,000 tested, 1.3% active. AID 485314; further: potency means the concentration at half of the fitted maximal effect; on the % scale 0 is the no-effect control and ±100 the full control effect
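10 nM enzyme + cpd, 15 min RT; start with substrate 50 nM final; read 0 min and after 10 min RT. Corrected, normalized data; 4-parameter Hill curve fit.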
PI5P4K alpha inh = PI5P4K alpha (human) kinase inhibition; PI5P4Kalpha enzyme, ADP-Glo luminescence, 60 min; hits give low values; max response, %; 330,000 tested, 1.2% active; AID 652105; active means max response of -50% or lower; inconclusive means between -30% and -50%; inactive means -30% or higher; further: value at the top dose of about 77 µM; on the % scale 0 is the no-effect control and ±100 the full control effect
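Quantitative HTS of the MLSMR library against PI5P4Kalpha with substrate. ATP added last at 5 microM final; room temperature, 60 minutes. Remaining ATP depleted, ADP converted and read as luminescence.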
POLH inh = blocks human DNA polymerase eta activity; Q9Y253; recombinant Pol eta, fluorescent DNA replication assay; 390,000 tested, 1.2% active; Potency, µM (top dose mostly 114 µM), for the others: at the highest dose activity change, negative = inhibition, usual class: inhibitors; further: potency means the concentration at half of the fitted maximal effect; on the % scale 0 is the no-effect control and ±100 the full control effect
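Pol eta (10 nM) was preincubated with compounds for 15 min at room temperature, after which fluorescent replication substrate (50 nM final) was added to start the reaction. Fluorescence was read kinetically at 0 and 10 min.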
WRN inhibitor = inhibitors of human WRN helicase | 360,000 tested, 0.46% active | AID 651768 | WRN helicase unwinding, fluorescent forked duplex, kinetic | Potency, µM (top dose mostly 114 µM), for inactives: at the highest dose activity change, negative = inhibition, most hits filed as inhibitors | Q14191; further: potency means the concentration at half of the fitted maximal effect; on the % scale 0 is the no-effect control and ±100 the full control effect; nearly all actives have a fitted effect of over 55% in size
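Enzyme (20 nM final) and test compound sit together 15 min at room temperature before substrate addition. Substrate is a single-forked duplex oligonucleotide (100 nM) labelled with fluorophore and quencher, with 2 mM ATP; helicase unwinding raises red fluorescence, read kinetically.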
* hit, by the source's call; [ ] = another dose, or the depositor's remark. Compounds with a hit are over-represented: about 2.8% of the library has one in this group of screens. Unless noted, the call rests on the fitted dose curve; in most records, active means well fitted curve in the direction sought with a large enough effect; inconclusive means small, poorly fitted or top-dose-only effect, or another doubt; inactive means no such curve, though single readings can be large; an effect the other way counts as inactive or inconclusive.

CCN(Cc1ccccc1)S(=O)(=O)c1cc(C(=O)Nc2cc(Cl)cc(Cl)c2)ccc1F was read as Pol kappa inh -6.2%[60.1 µM], POLI inh -16.3%, Pol beta inh -7.8% and POLH inh -3.4%.
For NC(=O)c1ncn([C@@H]2O[C@H](CNCc3ccc(OCC(=O)Nc4ccccn4)cc3)[C@@H](O)[C@H]2O)n1 the results were Pol kappa inh 2.6%, POLI inh -14.9%, PI5P4K alpha inh -2.0, POLH inh -10.9% and WRN inhibitor 5.9%.
For CCOc1ccc(N(C)S(=O)(=O)c2ccc3c(c2)CCCN3C(C)=O)cc1 the results were Pol kappa inh -5.4%[60.1 µM], POLI inh 17.6%, Pol beta inh 20.5% and POLH inh -9.3%.
CCCN(CCC)CCCNC(=O)c1cc2c(-c3ccc(Cl)cc3)nn(C)c2s1 was read as Pol kappa inh -10.0%, POLI inh -1.0%, Pol beta inh 20µM* and POLH inh -7.1%.
For CCCNC(=O)C1(C)CCN(C(=O)c2cc(C)nn2C(C)(C)C)C1 (centres undefined) the results were PI5P4K alpha inh 5.0 and WRN inhibitor 0.8%.
`CCn1c(SCC(=O)Nc2ccc(F)cc2)nnc1C1CC1` gave Pol kappa inh -14.3%, POLI inh 7.9%, Pol beta inh 7.2%, PI5P4K alpha inh 0.7, POLH inh 1.5% and WRN inhibitor 5.3%.
CCN1C(=O)C(CC(=O)Nc2ccc(OC)cc2)N(CCCN2CCN(c3ccc(OC)cc3)CC2)C1=S (centres undefined) was read as Pol kappa inh -16.1%, POLI inh -9.9%, Pol beta inh 28.0%, PI5P4K alpha inh 5.2, POLH inh -11.2% and WRN inhibitor -16.3%[57.1 µM].
`CCNC(=O)C1(C)CCN1CCC(=O)c1ccc(C)cc1` (centres undefined) gave PI5P4K alpha inh -6.8 and WRN inhibitor 9.1%[57.1 µM].
For Cc1cccc(CC2S/C(=N/N=C/c3ccco3)N(c3ccccc3)C2=O)c1 (centres undefined) the results were Pol kappa inh -9.7%, POLI inh -4.0%, Pol beta inh 35.5µM*, PI5P4K alpha inh -13.6, POLH inh -8.8% and WRN inhibitor -8.4%.
`C[N+]1(CC(=O)NNc2c3ccccc3nc3ccccc23)CCOCC1` gave Pol beta inh 25.1µM*.
`Oc1ccc(N=C/C=C/c2cccc(Br)c2)cc1-c1nc2ccccc2s1` gave Pol kappa inh -38.5%, POLI inh 10µM*, Pol beta inh 12.6µM*, PI5P4K alpha inh -58.6*, POLH inh inconclusive and WRN inhibitor inconclusive.
`Cc1nn(CCC(=O)Nc2cc(F)ccc2F)c(=O)c2nn(-c3ccccc3)c(C)c12` gave Pol kappa inh 7.9%, POLI inh -19.9%, Pol beta inh -0.4% and POLH inh 7.8%.
COc1ccccc1C(=O)Nc1nnc(SCc2cc(=O)c3cc(Cl)ccc3[nH]2)s1 was read as Pol kappa inh -6.8%[60.1 µM], POLI inh -21.9%, Pol beta inh 3.98µM* and POLH inh -7.5%.
Screening N#C/C(=C\c1ccc(Sc2ccccc2)o1)c1nc2ccccc2[nH]1 returned Pol kappa inh -29.6%, POLI inh -4.2%, Pol beta inh 39.8µM*, PI5P4K alpha inh -1.9, POLH inh inconclusive and WRN inhibitor inconclusive.
Screening Cc1ccn2c(=O)c(NC(=O)c3ccc4c(c3)OCO4)c(C)nc2c1 returned PI5P4K alpha inh 5.8, POLH inh -0.7% and WRN inhibitor -3.6%.
For Cc1cc(C)c2nc(-c3ccccn3)cc(C(=O)NCc3ccco3)c2c1 the results were Pol kappa inh inconclusive, POLI inh inconclusive, Pol beta inh 39.8µM*, PI5P4K alpha inh inconclusive, POLH inh inconclusive and WRN inhibitor inconclusive.
For CC[C@H](C)/C=C/C1=CC2=C(Cl)C(=O)[C@@]3(C)OC(=O)C(C(=O)[C@H](C)[C@@H](C)O)=C3C2=CO1 the results were Pol kappa inh inconclusive, POLI inh inconclusive, PI5P4K alpha inh -80.7*, POLH inh 17.8µM* and WRN inhibitor inconclusive.
For Cc1cc(C(c2ccc(C)o2)c2ccc(C)o2)c(O)c([N+](=O)[O-])c1 the results were Pol kappa inh -10.8%, POLI inh inconclusive, Pol beta inh 5.8%, PI5P4K alpha inh -10.0, POLH inh -19.4% and WRN inhibitor -12.5%.
`CS(=O)(=O)C1=NSC2=NC(=O)/C(=C\c3ccc(-c4ccccc4)o3)C(=N)N21` gave Pol beta inh 23.4%.
`O=c1c2ccccc2nc(N/N=C/c2c(O)ccc3ccccc23)n1O` gave Pol kappa inh inconclusive, POLI inh inconclusive, Pol beta inh 6.4%, PI5P4K alpha inh -77.8*, POLH inh inconclusive and WRN inhibitor -16.4%.
For CN1CCN(C2=C(Cl)C(=O)N(C3CCCCC3)C2=O)CC1 the results were Pol kappa inh 2.3%, POLI inh -0.7%, Pol beta inh 5.9%, POLH inh -11.6% and WRN inhibitor 0.5%.
O=C(O)c1cc2ncc(-c3[nH]ncc3[N+](=O)[O-])cn2n1 was read as Pol kappa inh -32.4%, POLI inh inconclusive, Pol beta inh -26.3%, PI5P4K alpha inh -56.2*, POLH inh inconclusive and WRN inhibitor inconclusive.
`N=C1/C(=C\c2ccc(-c3cccc(Cl)c3)o2)C(=O)N=C2SC=C(c3ccccc3)N12` gave Pol kappa inh inconclusive, POLI inh inconclusive, Pol beta inh 10µM*, PI5P4K alpha inh -55.1*, POLH inh 79.4µM* and WRN inhibitor inconclusive.
Screening COc1cccc(CN(C)C(=O)c2ccc3nccnc3c2)c1 returned Pol kappa inh -27.3%, POLI inh inconclusive, Pol beta inh 39.8µM*, PI5P4K alpha inh inconclusive, POLH inh 12.6µM* and WRN inhibitor -7.1%[11.6 µM].
`COc1ccc(C(=O)NCCN(C)C)c2nc3ccccc3cc12` gave Pol kappa inh inconclusive, POLI inh 79.4µM*, PI5P4K alpha inh 14.5, POLH inh inconclusive and WRN inhibitor 40.4%.
For N#CCSc1nnc(N)s1 the results were Pol kappa inh -9.1%, POLI inh 9.2%, Pol beta inh 3.5%, PI5P4K alpha inh -7.3, POLH inh -14.1% and WRN inhibitor -4.4%.

Assay outcomes as filed in PubChem.
